# In PubChem BioAssay (EPA / NIEHS):
# Values joined by “and” are separate entries in the source; they are usually repeats but may differ in a detail not shown here. Equal values may be shown once. Records with an inconclusive call do not appear. Active and inactive are the calls of the source. Rule for the calls: active = hit-call score of the fitted dose curve at least 0.9, where 1 is the maximum; inconclusive = response in the unintended direction; inactive = score below 0.9.
# Molecular target: Luciferin 4-monooxygenase (Photinus pyralis) (UniProt P08659)
# Sequence (P08659 whole entry, looked up): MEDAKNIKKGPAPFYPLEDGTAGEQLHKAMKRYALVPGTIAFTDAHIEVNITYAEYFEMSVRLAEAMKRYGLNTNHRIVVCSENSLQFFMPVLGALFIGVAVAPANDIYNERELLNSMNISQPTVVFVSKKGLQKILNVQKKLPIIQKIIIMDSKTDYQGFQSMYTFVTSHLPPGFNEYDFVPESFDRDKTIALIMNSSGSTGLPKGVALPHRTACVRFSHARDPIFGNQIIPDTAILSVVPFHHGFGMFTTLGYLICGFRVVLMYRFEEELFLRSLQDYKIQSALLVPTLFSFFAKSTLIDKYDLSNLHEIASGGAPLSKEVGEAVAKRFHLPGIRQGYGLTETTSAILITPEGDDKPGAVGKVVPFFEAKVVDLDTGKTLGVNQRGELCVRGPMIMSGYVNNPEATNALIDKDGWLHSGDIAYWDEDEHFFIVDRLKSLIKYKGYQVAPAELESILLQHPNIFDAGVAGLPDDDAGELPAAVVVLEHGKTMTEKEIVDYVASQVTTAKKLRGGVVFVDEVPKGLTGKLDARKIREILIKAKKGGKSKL
# Assay: CCTE_Simmons_QuantiLum_inhib_2: CCTE's Firefly Luciferase Inhibition Assay, Simmons Lab (AID 2283767);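 for AC50: potency for inhibitors that lower luciferase luminescence relative to DMSO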
# Outline: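 Eight test concentrations, 5 nM up to 87.5 uM final, preincubated 30min at 37C in the dark with purified luciferase (0.5% DMSO final). Detection reagent (150uM D-luciferin, 147uM dATP, 75uM CoA, pH 7.8) injected per well before kinetic luminescence read; three replicates.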
Structure (SMILES),outcome,AC50
CCOP(=S)(OCC)OC(Cl)C(Cl)(Cl)Cl (stereo unspecified),inactive,
CCOP(=S)(Oc1cnc(C(C)(C)C)nc1)OC(C)C (stereo unspecified),,61.8 µM (active)
N#CSCSC#N,,53.8 µM (active)
CN(C)[C@@H]1C(=O)C(C(N)=O)=C(O)[C@@]2(O)C(=O)C3=C(O)c4c(O)cccc4[C@@](C)(O)[C@H]3[C@H](O)[C@@H]12,,714 nM (active) and 72.3 µM (active)
CCCOCC(=Nc1ccc(Cl)cc1C(F)(F)F)n1ccnc1,,36.8 µM (active)
CC1(C(=O)Nc2ccc(O)c(Cl)c2Cl)CCCCC1,inactive,
CCOP(=O)(NC(C)C)Oc1ccc(SC)c(C)c1 (stereo unspecified),inactive,
CCOP(=S)(OCC)Oc1cc(C)nc(C(C)C)n1,inactive,
CCOC(=O)CC(SP(=O)(OC)OC)C(=O)OCC (stereo unspecified),inactive,
CCC(=O)Nc1ccc(Cl)c(Cl)c1,inactive,
COP(=O)(NC(C)=O)SC (stereo unspecified),,37.5 µM (active)
CCCSP(=O)(OCC)Oc1ccc(Br)cc1Cl (stereo unspecified),inactive,
CCOP(=O)(SC(C)CC)N1CCSC1=O (stereo unspecified),inactive,
CCCSP(=O)(OCC)SCCC,inactive,
COP(=O)(OC)SCn1c(=O)oc2cc(Cl)cnc21,inactive,
O=c1ccc(=O)[nH][nH]1,inactive,
CSC1=N[C@@](C)(c2ccccc2)C(=O)N1Nc1ccccc1,inactive,
CCC(=NOC/C=C/Cl)C1=C(O)CC(C2CCOCC2)CC1=O (stereo unspecified),inactive,
CCOP(=S)(OCC)Oc1ccc2c(C)c(Cl)c(=O)oc2c1,inactive,
C#CCC1=C(C)C(OC(=O)C2C(C=C(C)C)C2(C)C)CC1=O (stereo unspecified),inactive,
C=C(C)[C@H]1Cc2c(ccc3c2O[C@@H]2COc4cc(OC)c(OC)cc4[C@@H]2C3=O)O1,inactive,
S=C1NCCN1,,1.9 µM (active)
CCOP(=S)(OCC)Oc1ccc([N+](=O)[O-])cc1,,26.9 µM (active)

# Molecular target: zebrafish Estrogen Receptor (ESR1), esr1 (gene 259252) (UniProt P57717)
# Sequence (P57717 whole entry, looked up): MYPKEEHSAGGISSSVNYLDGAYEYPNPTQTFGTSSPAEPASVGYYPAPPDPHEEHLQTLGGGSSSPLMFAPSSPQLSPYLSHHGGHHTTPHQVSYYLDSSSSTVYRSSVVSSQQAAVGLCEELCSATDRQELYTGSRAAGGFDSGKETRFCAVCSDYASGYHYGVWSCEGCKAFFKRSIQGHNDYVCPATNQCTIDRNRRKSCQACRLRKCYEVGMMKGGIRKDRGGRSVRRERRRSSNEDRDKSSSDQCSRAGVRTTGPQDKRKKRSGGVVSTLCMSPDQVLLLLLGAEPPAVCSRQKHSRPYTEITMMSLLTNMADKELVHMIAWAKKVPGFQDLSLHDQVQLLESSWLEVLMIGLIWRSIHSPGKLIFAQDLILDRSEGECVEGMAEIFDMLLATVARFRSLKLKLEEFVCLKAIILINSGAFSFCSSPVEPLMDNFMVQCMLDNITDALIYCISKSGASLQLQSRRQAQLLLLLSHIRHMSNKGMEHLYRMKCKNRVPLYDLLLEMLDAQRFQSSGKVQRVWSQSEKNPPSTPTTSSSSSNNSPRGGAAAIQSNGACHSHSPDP
# Assay: ATG_zfER1_XSP1: Attagene TRANS-FACTORIAL Multi-Species (XSP1) HepG2 Assay for zebrafish Estrogen Receptor (ESR1) (AID 2283772)
# Outline: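 HepG2 cells were transiently transfected with multiplexed GAL4-UAS reporter units driven by chimeric NR-GAL4 proteins, dosed for 24 h with 3 nM 6-alpha-fluorotestosterone present, and reporter mRNA quantified by RT-PCR and capillary electrophoresis versus DMSO.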
row,Structure (SMILES),outcome
1,C#CC(C)(C)NC(=O)c1cc(Cl)cc(Cl)c1,inactive
2,CCCOCC(=Nc1ccc(Cl)cc1C(F)(F)F)n1ccnc1,inactive
3,CCc1cccc(C)c1N(C(=O)CCl)C(C)COC (stereo unspecified),inactive

# Tested on: zebrafish Estrogen Receptor (ESR2B), gene 317733
# Assay: ATG_zfER2b_XSP1: Attagene TRANS-FACTORIAL Multi-Species (XSP1) HepG2 Assay for zebrafish Estrogen Receptor (ESR2B) (AID 2283773)
# Experimental: ATG_XSP1_multi-species_TRANS is a cell-based, multiplexed assay created by modifying the existing Attagene TRANS-FACTORIAL system to include a panel of nuclear receptors from some or all the following species: human (Homo sapiens), mouse (Mus musculus), frog (Xenopus laevis), zebrafish (Danio rerio), chicken (Gallus gallus), and turtle (Chrysemys picta). The ECOTOX-FACTORIAL format uses HepG2, a human liver cell line, with measurements taken at 24 hours after chemical dosing in a 24-well plate. Xsp1 included 3 nM 6-alpha-fluorotestosterone to partially stimulate the androgen receptor.ATG_zfER2b_XSP1 is one of 29 assay components measured or calculated from the ATG_XSP1_multi-species_TRANS assay. It is designed to make measurements of mRNA induction, a form of inducible reporter, as detected with fluorescence intensity signals by Reverse transcription polymerase chain reaction (RT-PCR) and Capillary electrophoresis technology.The assay endpoint ATG_zfER2b_XSP1 was analyzed in the positive analysis fitting direction relative to DMSO as the negative control and baseline of activity. Using a type of inducible reporter, measures of mRNA for gain-of-signal activity can be used to understand the reporter gene at the transcription factor-level as they relate to the gene ER. Furthermore, this assay endpoint can be referred to as a primary readout, because this assay has produced multiple assay endpoints where this one serves a reporter gene function. To generalize the intended target to other relatable targets, this assay endpoint is annotated to the nuclear receptor intended target family, where the subfamily is steroidal.
# Human liver HepG2 cells are transiently transfected with multiple reporter transcription units (MRTUs) in 6-well plates using FuGene 6 reagent (Roche; 3 ml FuGene/1 mg DNA). The MRTU constructs are regulated by a cis-regulating element (promoter). […] A major difference between the CIS and TRANS system is that in CIS activities of endogenous TFs are measured, whereas the TRANS assay evaluates changes in activities of exogenous, chimeric NR-Gal4 proteins. […] At the end of 24 hour incubation, total RNA was isolated using TriZol reagent (Invitrogen). The isolated RNA is then reverse-transcribed using oligo(dT) primer and Mo-MLV reverse transcriptase (Invitrogen) with DNAse I (Ambion) treatment for 30 min. The one-tenth of the produced cDNA was amplified by PCR using Taq DNA polymerase (Invitrogen) and two reporter sequence-specific primers. The PCR products were fluorescently labeled by primer extension with 6-arboxyfluorescein (6-FAM) 5'-labeled reporter sequence-specific primer (2 min at 95 C, 20 s at 68 C and 10 min at 72 C) and these products were digested with 5U of HpaI (New England Biolabs) for 2h at 37 C. The fragments were purified using Qiaquick PCR columns (Qiagen), analyzed on an ABI 3130xL genetic analyzer (Applied Biosystems) with peak positions identified by using a set of X-rhodamine (ROX)-labeled MapMarker1000 molecular weight standards (BioVentures). The raw capillary electrophoresis data was processed using Attagraph software (Attagene).
Structure (SMILES),AC50,outcome
C#CC(C)(C)NC(=O)c1cc(Cl)cc(Cl)c1,52.6 µM (active),
CCCOCC(=Nc1ccc(Cl)cc1C(F)(F)F)n1ccnc1,,inactive
CCOP(=S)(OCC)Oc1ccc2c(C)c(Cl)c(=O)oc2c1,44.6 µM (active),
C#CCC1=C(C)C(OC(=O)C2C(C=C(C)C)C2(C)C)CC1=O (stereo unspecified),25.3 µM (active),
CCc1cccc(C)c1N(C(=O)CCl)C(C)COC (stereo unspecified),35.8 µM (active),

# Tested on: frog Estrogen Receptor (ESR2), gene 100174814
# Assay: ATG_frER2_XSP1: Attagene TRANS-FACTORIAL Multi-Species (XSP1) HepG2 Assay for frog Estrogen Receptor (ESR2) (AID 2283774)
# Outline: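 HepG2, transient MRTU transfection (GAL4-UAS reporters, exogenous NR-Gal4 chimeras); 24 h compound exposure; 3 nM 6α-fluorotestosterone co-added; total RNA → RT-PCR → 6-FAM primer extension → HpaI → CE. Positive direction vs DMSO.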
row,Structure (SMILES),AC50
1,C#CC(C)(C)NC(=O)c1cc(Cl)cc(Cl)c1,56.3 µM (active)
2,CCCOCC(=Nc1ccc(Cl)cc1C(F)(F)F)n1ccnc1,2.94 µM (active)
3,CCOP(=S)(OCC)Oc1ccc2c(C)c(Cl)c(=O)oc2c1,34.6 µM (active)
4,C#CCC1=C(C)C(OC(=O)C2C(C=C(C)C)C2(C)C)CC1=O (stereo unspecified),23.4 µM (active)
5,CCc1cccc(C)c1N(C(=O)CCl)C(C)COC (stereo unspecified),48.9 µM (active)

# Tested on: not listed separately
# Assay: ACEA_AR_agonist_AUC_viability: ACEA Biosciences xCELLigence Real-Time Cell Analysis on Androgen Receptor Agonism for Viability (AID 2283775);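 for AC50: viability read 80 hours after compound addition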
# Outline: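 22Rv1 cells; impedance growth kinetics; 8-pt 1:4 dilutions from 100 uM top final, ≤0.5% DMSO; n = 2; 80 h read; AUC viability, loss-of-signal vs DMSO.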
Structure (SMILES),outcome,AC50
C#CC(C)(C)NC(=O)c1cc(Cl)cc(Cl)c1,inactive,
CC1=NNC(=O)N(/N=C/c2cccnc2)C1,inactive,
O=[N+]([O-])c1cc(C(F)(F)F)c(Cl)c([N+](=O)[O-])c1Nc1ncc(C(F)(F)F)cc1Cl,,8.38 µM (active)
CCOP(=S)(Oc1cnc(C(C)(C)C)nc1)OC(C)C (stereo unspecified),,46.3 µM (active)
CCOC(=O)COc1cc(-c2nn(C)c(OC(F)F)c2Cl)c(F)cc1Cl,inactive,
N#CSCSC#N,,7.42 µM (active)
CN(C)[C@@H]1C(=O)C(C(N)=O)=C(O)[C@@]2(O)C(=O)C3=C(O)c4c(O)cccc4[C@@](C)(O)[C@H]3[C@H](O)[C@@H]12,,50 µM (active)
CNC(=O)ON=C(C)SC,inactive,
CCCOCC(=Nc1ccc(Cl)cc1C(F)(F)F)n1ccnc1,,22.7 µM (active)
CC1(C(=O)Nc2ccc(O)c(Cl)c2Cl)CCCCC1,,64.9 µM (active)
CSc1nnc(C(C)(C)C)c(=O)n1N,inactive,
CCOP(=O)(NC(C)C)Oc1ccc(SC)c(C)c1 (stereo unspecified),,9.92 µM (active)
CCOP(=S)(OCC)Oc1cc(C)nc(C(C)C)n1,inactive,
CCOC(=O)CC(SP(=O)(OC)OC)C(=O)OCC (stereo unspecified),inactive,
CCC(=O)Nc1ccc(Cl)c(Cl)c1,inactive,
COP(=O)(NC(C)=O)SC (stereo unspecified),inactive,
O=C(O)c1cc(Oc2ccc(C(F)(F)F)cc2Cl)ccc1[N+](=O)[O-],,50 µM (active)
CCCSP(=O)(OCC)Oc1ccc(Br)cc1Cl (stereo unspecified),inactive,
CCCSP(=O)(OCC)SCCC,inactive,
COP(=O)(OC)SCn1c(=O)oc2cc(Cl)cnc21,,23.7 µM (active)
C[Si](Cn1cncn1)(c1ccc(F)cc1)c1ccc(F)cc1,,60.4 µM (active)
CSC1=N[C@@](C)(c2ccccc2)C(=O)N1Nc1ccccc1,,31.6 µM (active)
CCC(=NOC/C=C/Cl)C1=C(O)CC(C2CCOCC2)CC1=O (stereo unspecified),inactive,
CCOP(=S)(OCC)Oc1ccc2c(C)c(Cl)c(=O)oc2c1,inactive,
C#CCC1=C(C)C(OC(=O)C2C(C=C(C)C)C2(C)C)CC1=O (stereo unspecified),,67.2 µM (active)
CCc1cccc(C)c1N(C(=O)CCl)C(C)COC (stereo unspecified),inactive,
C[N+]1(C)CCCCC1,inactive,
C=C(C)[C@H]1Cc2c(ccc3c2O[C@@H]2COc4cc(OC)c(OC)cc4[C@@H]2C3=O)O1,,0.284 µM (active)
S=C1NCCN1,inactive,
CCOP(=S)(OCC)Oc1ccc([N+](=O)[O-])cc1,inactive,
